Shown are actives, neighbours in structure and some others; about 7.9% of the full set was active somewhere.
HCMV antiviral = human cytomegalovirus inhibition; HFF cells, HCMV-luciferase reporter, 72 h; stronger effect = lower value; activity change, negative = inhibition, % at 57.5 µM; 410,000 tested, 4.5% active; AID 1259415; in the data active = activity change below about -60%; inconclusive = no clear call, values can overlap the other calls; inactive = above about -39%
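Human foreskin fibroblasts infected with luciferase-reporter HCMV at MOI 1 PFU/cell, compounds at two doses. Luciferase measured 72 h post infection; normalized to buffer-only basal and Salinomycin (10uM) controls.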
FMDV antiviral = blocks foot and mouth disease virus; FMDV antiviral cell-based qHTS; Potency, µM (series often up to 57.9 µM), hits mostly inhibitors; 410,000 tested, 1.2% active; calls by dose curve; tested in HEK293T cells; note: read-out not given here; nearly all actives have a fitted effect of over 45% in size
Lassa entry inh = blocks Lassa virus binding to or entry into cells; Lassa virus pseudotype entry inhibition, cell reporter; Potency, µM (top dose mostly 37.9 µM), hits mostly inhibitors; 300,000 tested, 1.2% active; calls by dose curve; tested in HEK293 cells; note: nearly all actives have a fitted effect of over 50% in size
Marburg entry inh = inhibitors of Marburg virus binding or cell entry | Marburg virus pseudotyped entry inhibition, cell reporter | Potency, µM (titrated, usually from 37.8 µM), hits mostly inhibitors | 300,000 tested, 1.8% active | AID 540276; calls by dose curve; tested in HEK293 cells
HCV inhibitor = inhibitors of hepatitis C virus infection. Huh7.5.1 HCVcc-Cre infection, luciferase reporter, 44 h. 340,000 tested, 3.4% active. Potency, µM (series often up to 41.8 µM), most hits filed as inhibitors. AID 651820; active = well fitted inhibition curve with a large enough effect; inconclusive = small, poorly fitted or top-dose-only effect, or another doubt; inactive = no such curve, though single readings can be large or run the other way
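Infectious HCV cell culture screen: compound-treated cells (1,000/well, pre-plated 4 h) are infected with HCVcc-Cre at roughly 0.5 moi and grown 44 h. Infection is quantified by luciferase signal after 15 min substrate incubation at room temperature.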
A number is an active result.

How did O=C(Nc1ccc(Br)cc1)c1ccc(F)c(S(=O)(=O)N2CCc3ccccc32)c1 do in these assays?
HCMV antiviral: -92; FMDV antiviral: inconclusive; Lassa entry inh: inconclusive

Results for Cc1ccc(N=c2c([N+](=O)[O-])nn(-c3ccc4c(c3)OCCO4)n2O)cc1F ?
HCMV antiviral: -85; FMDV antiviral: inconclusive; Lassa entry inh: inactive; Marburg entry inh: inconclusive; HCV inhibitor: inconclusive

What do the screens show for `CCN(CC)CCCn1c2c(c(SCC(=O)Nc3ccc(OC(F)(F)F)cc3)nc1=O)CCC2`?
HCMV antiviral: inactive; FMDV antiviral: inactive; Lassa entry inh: inconclusive; Marburg entry inh: inconclusive; HCV inhibitor: 10µM

How did CC1(C)CC2CC(C)(CN2C(=O)COC(=O)c2ccccc2C(F)(F)F)C1 (stereo not drawn) do in these assays?
HCMV antiviral: active; FMDV antiviral: inactive; HCV inhibitor: inconclusive

Results for O=C(Nc1ccc(-c2csc(Nc3ccc(Cl)cc3)n2)cc1)c1cccc(C(F)(F)F)c1 ?
HCMV antiviral: inconclusive; FMDV antiviral: 20µM; Marburg entry inh: inactive; HCV inhibitor: 11.2µM

Results for Cc1cccn2c(=O)nc(SCC(=O)c3ccccc3)nc12 ?
HCMV antiviral: inactive; FMDV antiviral: inactive; Lassa entry inh: inactive; Marburg entry inh: inactive; HCV inhibitor: inactive

How did C/C(=N\OCc1cccc(C(=O)O)c1)c1ccc(Cl)cc1 do in these assays?
HCMV antiviral: inactive; FMDV antiviral: 10µM; Lassa entry inh: inconclusive; Marburg entry inh: inconclusive; HCV inhibitor: inactive

How did C=C(C)C1CC=C(C)/C(=N/NC(=O)COc2ccc(C)cc2)C1 (stereo not drawn) do in these assays?
HCMV antiviral: inconclusive; FMDV antiviral: inactive; Lassa entry inh: inactive; Marburg entry inh: inconclusive; HCV inhibitor: inactive

How did N#Cc1ccc(CSC2=NCCN2)cc1 do in these assays?
HCMV antiviral: inconclusive; FMDV antiviral: inactive; Lassa entry inh: inconclusive; Marburg entry inh: inconclusive; HCV inhibitor: inconclusive

How did CC(C)(C)c1ccc(-c2n[nH]c(=S)n2Cc2ccccc2)cc1 do in these assays?
HCMV antiviral: inactive; FMDV antiviral: inactive; Lassa entry inh: inconclusive; Marburg entry inh: inconclusive; HCV inhibitor: inactive

What do the screens show for `COc1ccc2cc(CN(Cc3cccnc3)Cc3nnnn3Cc3ccccc3)c(=O)[nH]c2c1`?
HCMV antiviral: inactive; Lassa entry inh: inconclusive; Marburg entry inh: inactive; HCV inhibitor: inactive

Results for O=C(NCCC1=CCCCC1)c1ccc(Cl)c(S(=O)(=O)N2CCCCC2)c1 ?
HCMV antiviral: -81; FMDV antiviral: inconclusive; HCV inhibitor: inconclusive

What do the screens show for `Cc1ccc(C(NC(=O)CN2C(=O)NC3(CCCC3)C2=O)c2ccccc2)cc1` (stereo not drawn)?
HCMV antiviral: inactive; FMDV antiviral: inactive; HCV inhibitor: inconclusive

How did Cc1ccc(NC(=O)NC2CCCCCCC2)cc1C do in these assays?
HCMV antiviral: -84; FMDV antiviral: inactive; HCV inhibitor: inactive

Results for CC(C)c1ccc(NC(=O)c2ccc(F)c(S(=O)(=O)N3CCc4ccccc43)c2)cc1 ?
HCMV antiviral: inactive; FMDV antiviral: inconclusive; Lassa entry inh: inconclusive

How did O=[N+]([O-])c1cc(C(F)(F)F)ccc1N1CCN(S(=O)(=O)c2ccc3c(c2)CCCC3)CC1 do in these assays?
HCMV antiviral: -96; FMDV antiviral: inconclusive; Lassa entry inh: inactive; Marburg entry inh: inconclusive; HCV inhibitor: inconclusive

What do the screens show for `COc1ccc(Nc2c3c(nc4ccc(NC(=O)/C=C/c5cc(OC)c(OC)c(OC)c5)cc24)CCCC3)cc1OC`?
HCMV antiviral: -102; FMDV antiviral: inactive; Lassa entry inh: inconclusive; Marburg entry inh: inconclusive

How did Cc1ccc(-c2csc3ncnc(N4CCN(C(=O)c5ccccc5)CC4)c23)cc1 do in these assays?
HCMV antiviral: -70.2; FMDV antiviral: 25.1µM; Lassa entry inh: inconclusive; Marburg entry inh: inconclusive; HCV inhibitor: inconclusive

What do the screens show for `O=C(Nc1nc2cc3c(cc2s1)OCO3)c1ccco1`?
HCMV antiviral: inactive; FMDV antiviral: inactive; Lassa entry inh: inconclusive; Marburg entry inh: inconclusive; HCV inhibitor: inactive

How did COc1ccc(Sc2cc(C(F)(F)F)nc(-c3ccccn3)n2)cc1 do in these assays?
HCMV antiviral: inactive; FMDV antiviral: inactive; Lassa entry inh: inactive; Marburg entry inh: inactive; HCV inhibitor: inactive

Results for O=C(COC(=O)c1ccc(Cl)c(S(=O)(=O)NCc2ccccc2)c1)NC1CC1 ?
HCMV antiviral: inactive; FMDV antiviral: inactive; Lassa entry inh: inactive; Marburg entry inh: inactive; HCV inhibitor: inactive

How did C=CCn1c(CSCc2ccccc2)nnc1SCC(=O)N1CCN(c2ccccc2)CC1 do in these assays?
HCMV antiviral: inconclusive; FMDV antiviral: inactive; Lassa entry inh: inactive; Marburg entry inh: inconclusive; HCV inhibitor: inconclusive

How did O=C(Nc1cccs1)Nc1cc(C(F)(F)F)ccc1Cl do in these assays?
HCMV antiviral: inactive; FMDV antiviral: inactive; Marburg entry inh: inconclusive

What do the screens show for `CCC[C@H]1[C@H](N(Cc2cccs2)Cc2cccs2)CC[C@@]23CCCN2C(=O)CCC[C@@H]13`?
HCMV antiviral: inactive

How did CN(C)C(=O)c1ccc(-c2cc3onc(-c4ccccc4)c3c(=O)n2C)cc1 do in these assays?
HCMV antiviral: inactive; FMDV antiviral: inactive; HCV inhibitor: 3.5µM

How did COC(=O)c1[nH]c2ccc(C)cc2c1NC(=O)CCN1CCN(Cc2ccc3c(c2)OCO3)CC1 do in these assays?
HCMV antiviral: inactive; FMDV antiviral: inconclusive; Lassa entry inh: inactive; Marburg entry inh: inactive; HCV inhibitor: 20µM

How did COCCNC(=S)Nc1cccc2cnccc12 do in these assays?
HCMV antiviral: inactive; FMDV antiviral: inactive; Lassa entry inh: inactive; Marburg entry inh: inconclusive; HCV inhibitor: inconclusive

Results for CCCCOc1cccc(C(=O)Nc2ccccc2N2CCCC2)c1 ?
HCMV antiviral: inactive; FMDV antiviral: inactive; Lassa entry inh: inactive; Marburg entry inh: inactive; HCV inhibitor: 13µM

Results for COCCNC(=O)c1nn(-c2ccc(C)cc2)c(=O)n(C)c1=O ?
HCMV antiviral: inactive; FMDV antiviral: inactive; Lassa entry inh: inconclusive

What do the screens show for `CCOC(=O)c1cnc2c(C)cc(C)cc2c1NCCCN1CCOCC1`?
HCMV antiviral: -62; FMDV antiviral: inactive; HCV inhibitor: inactive

What do the screens show for `CN(C)CCCN(C(=O)c1ccco1)c1nc2ccc(Cl)cc2s1`?
HCMV antiviral: inactive; FMDV antiviral: inactive; Lassa entry inh: inconclusive; Marburg entry inh: inconclusive; HCV inhibitor: 25µM

Results for CCN(CC)C(=O)CSc1nc2cc3c(cc2c(=O)n1CCCCCC(=O)NCc1ccc(OC)cc1)OCO3 ?
HCMV antiviral: inconclusive; FMDV antiviral: inactive; Lassa entry inh: inconclusive; Marburg entry inh: inconclusive; HCV inhibitor: inconclusive

Results for CCOc1cc(/C=C2\C(=O)ON=C2c2ccccc2)cc(Br)c1O ?
HCMV antiviral: inactive; FMDV antiviral: 11µM; Lassa entry inh: inactive; Marburg entry inh: inactive; HCV inhibitor: inactive

How did COCCn1c(=O)cnc2cnc(OC)nc21 do in these assays?
FMDV antiviral: inactive

What do the screens show for `CCCc1cc(=O)[nH]c(SCC(=O)Nc2cc(S(=O)(=O)N(CC)c3ccccc3)ccc2Cl)n1`?
HCMV antiviral: inactive; FMDV antiviral: inactive; Lassa entry inh: inactive; Marburg entry inh: inactive; HCV inhibitor: inactive

How did Cc1cc(-c2nnc3n2N=C(c2ccc(-c4ccccc4)cc2)CS3)n[nH]1 do in these assays?
HCMV antiviral: inactive; FMDV antiviral: inconclusive; Lassa entry inh: inconclusive; Marburg entry inh: inconclusive; HCV inhibitor: inactive

What do the screens show for `Cc1cc(Cl)ccc1NC(=S)N(CCCN1CCOCC1)Cc1cccs1`?
HCMV antiviral: inactive; FMDV antiviral: inactive; Lassa entry inh: inactive; Marburg entry inh: inconclusive; HCV inhibitor: inactive

From PubChem
